The values that follow come from PubChem BioAssay (NCATS).

Results filed as inconclusive are left out. A call without a number means that no potency is given here. Activity calls are given as the source filed them. Calls follow the shape of the dose curve; as a rule, active = well fitted inhibition curve with a large enough effect; inconclusive = small, poorly fitted or top-dose-only effect; inactive = no such curve, though single readings can be large or run the other way.

The subject of experiment [1] is Zika virus NS2B-NS3 protease (unlinked complex). The experiment is described as follows: Primary screen GU Rhodamine qHTS for Zika virus inhibitors: Unlinked NS2B-NS3 protease assay (AID 1347159). Also: nearly all actives have a fitted effect of over 60% in size. A digest of the protocol:
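A qHTS format was used, with compound concentrations ranging up to 114 microM. Each compound was preincubated with 25 nM NS2B-NS3 protease, and the substrate was then added at 1.5 microM. Curves were fitted with a 4-parameter Hill model.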

Experiment [2] relates to Zika virus NS2B-NS3 protease (linked construct). The experiment is described as follows: Primary screen NINDS Rhodamine qHTS for Zika virus inhibitors (AID 1347160). Also: nearly all actives have a fitted effect of over 55% in size. A digest of the protocol:
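Kinetic fluorescence (Ex 480 nm, Em 540 nm) over 15 min with 1.5 microM Rhodamine110 peptide and 25 nM linked protease.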
Background: qHTS replaces the single test concentration by a dilution series.

In the case of `CCCCCCOC(=O)/N=C(\N)c1ccc(NCc2nc3cc(C(=O)N(CCC(=O)OCC)c4ccccn4)ccc3n2C)cc1`, the Potency result in experiment [1] and in experiment [2] was “inactive” throughout.
For the compound `COc1cc(C(C)=O)c(OC)c2c1OC(C)(C)C=C2`, the Potency result in experiment [1] and in experiment [2] was “inactive” in each case.
Consider `O=C(/C=C/c1ccccc1O)O[C@@H]1O[C@H](CO)[C@@H](O)[C@H](O)[C@H]1O`, for which the Potency result in experiment [1] and in experiment [2] was “inactive” each time.
As for `Cc1onc(-c2ccccc2)c1C(=O)N1CCN(c2ccc([N+](=O)[O-])cc2Cl)CC1`, the Potency result in experiment [1] and in experiment [2] was “inactive” each time.
`COc1ccc(OC)c(-c2ccc(NC(=O)c3ccncc3F)cc2)c1`: the Potency entry in experiment [1] and in experiment [2] was “inactive” in each case.
With `N#CC(CCCN1CCC(O)(c2ccc(Cl)cc2)CC1)(c1ccccc1)c1ccccc1`, the Potency entry in experiment [1] and in experiment [2] was “inactive” each time.
Regarding `O=C(Nc1ccc(C(F)(F)F)cn1)N1CCN(c2ncccc2C(F)(F)F)CC1`, the Potency entry in experiment [1] and in experiment [2] was “inactive” throughout.
Turning to `Cc1ccccc1C(C(=O)NC1CCCCC1)N(C(=O)Cn1cnc2ccccc21)c1cccc(F)c1` (stereo not drawn), the Potency result in experiment [1] and in experiment [2] was “inactive” each time.
`CCn1c(=O)n([C@H]2CCCN(c3nccc(-c4cc5ccccc5o4)n3)C2)c2ccccc21`: the Potency entry in experiment [1] and in experiment [2] was “inactive” throughout.
On to `C=C1C(=O)O[C@@H]2[C@H]1CC[C@H](C)[C@]1(CCC(=O)O1)C2(C)O` (stereo partly drawn), for which the Potency result in experiment [1] and in experiment [2] was “inactive” each time.
For `C=C(C)C(=O)OC1CC2(C)OC(=CC2=O)C(=C)CC2OC(=O)C(=C)C12` (stereo not drawn), the Potency result in experiment [1] and in experiment [2] was “inactive” each time.
For `COc1cc2ncnc(Nc3ccc(O)c(Br)c3)c2cc1OC`, the Potency result in experiment [1] and in experiment [2] was “inactive” throughout.
As for `Cn1cc(-c2ccc3c(c2)CCN3C(=O)Cc2cccc(C(F)(F)F)c2)c2c(N)ncnc21`, the Potency entry in experiment [1] and in experiment [2] was “inactive” in each case.
Take `C=CC(=O)N1CCCC(n2nc(-c3ccc(Oc4ccccc4)cc3)c3c(N)ncnc32)C1` (stereo not drawn): the Potency result in experiment [1] and in experiment [2] was “inactive” throughout.
For the compound `Cc1c[nH]c2ncnc(N3CCC(CN)(C(=O)Nc4cccc(OC(=O)N(C)C)c4)CC3)c12`, the Potency result in experiment [1] and in experiment [2] was “inactive” throughout.
For the compound `NC(=O)c1nc(Nc2ccccc2)sc1NC(=O)C1CCCCC1`, the Potency result in experiment [1] and in experiment [2] was “inactive” each time.
Regarding `C/C=C(\C)C(=O)O[C@H]1C=CC(=O)O[C@H]1/C=C/[C@@H](O)[C@H](C)O`, the Potency result in experiment [1] and in experiment [2] was “inactive” each time.
On to `C=CC(=O)Nc1ccc(CN2C(=O)N(c3cc(OC)cc(OC)c3)Cc3cnc(Nc4ccc(N5CCN(C)CC5)cc4)nc32)cc1`, for which the Potency result in experiment [1] and in experiment [2] was “inactive” each time.
On to `COc1ccc(S(=O)(=O)N2CCC[C@H]2C(=O)Nc2cc(C)cc(C)c2)cc1`, for which the Potency result in experiment [1] and in experiment [2] was “inactive” throughout.
`CC(=O)O[C@H]1C[C@H](OC(C)=O)[C@]2(C)[C@H](CC[C@@]34O[C@@H]3C3=C(C)C(=O)O[C@@H]3C[C@H]42)C1(C)C`: the Potency result in experiment [1] and in experiment [2] was “inactive” in each case.
Take `CC1=CC2/C=C(\C)CCC(O)C(=O)C(O)CC(=O)C23C(=O)NC(CC(C)C)C3C1C` (stereo not drawn): the Potency result in experiment [1] and in experiment [2] was “inactive” each time.
With `Cc1ccc(NC(=O)c2ccc(CN3CCNCC3)cc2)cc1Nc1nccc(-c2cccnc2)n1`, the Potency entry in experiment [1] and in experiment [2] was “inactive” in each case.
For `Cn1ncc(Cl)c1-c1cc(C(=O)NC(CN)Cc2ccc(F)c(F)c2)oc1Cl` (stereo not drawn), the Potency result in experiment [1] and in experiment [2] was “inactive” throughout.
As to `COCCN(C(=O)c1cc(OC)c(OC)c(OC)c1)c1nc(-c2ccccc2)cs1`, the Potency result in experiment [1] and in experiment [2] was “inactive” in each case.
In the case of `NC(N)=NC(=O)c1cnn(-c2cccc3ncccc23)c1C1CC1`, the Potency entry in experiment [1] and in experiment [2] was “inactive” throughout.
As for `CCC(CC)Nc1nc(C)c(-c2ccc(OC(F)(F)F)cc2OC)nc1OC`, the Potency result in experiment [1] and in experiment [2] was “inactive” in each case.
Turning to `COc1cc(/C=N\NC(=O)c2ccc3c(c2)OCO3)ccc1OCc1ccccc1`, the Potency entry in experiment [1] and in experiment [2] was “inactive” throughout.
As to `CC(=O)OC(C)(C)/C=C/C(=O)C(C)(O)C1C(O)CC2(C)C3CC=C(C(C)(C)C(=O)O)C(CC(=O)O)C3(C)C(=O)CC12C` (stereo not drawn), the Potency entry in experiment [1] and in experiment [2] was “inactive” each time.
As for `Cc1cccc(C#Cc2cc(F)cc(C#N)c2)n1`, the Potency result in experiment [1] and in experiment [2] was “inactive” each time.
Turning to `O=C(NO)c1cnc(N2CCN(S(=O)(=O)c3ccc4ccccc4c3)CC2)nc1`, the Potency result in experiment [1] and in experiment [2] was “inactive” in each case.
Regarding `COc1c(C)cc(NC(=O)c2nn(Cc3ccc(F)cc3)c3c2CN(C(=O)c2ccc[nH]2)C[C@]3(C)C(N)=O)cc1C`, the Potency entry in experiment [1] and in experiment [2] was “inactive” throughout.
As for `CN(C)c1ccnc2sc3c(=O)n(N4CCCCCC4)cnc3c12`, the Potency result in experiment [1] and in experiment [2] was “inactive” each time.
As for `O=C(NCC1CCN(Cc2cccc(Cl)c2)CC1)[C@@H]1CCCN(c2ncnc3c2nc2n3CCCC2)C1`, the Potency entry in experiment [1] and in experiment [2] was “inactive” throughout.
Turning to `CC(C)S(=O)(=O)NC[C@H](C)c1ccc(-c2ccc(CCNS(C)(=O)=O)cc2)cc1`, the Potency result in experiment [1] and in experiment [2] was “inactive” each time.
